In the supplement of paper PMC8047044 one finds neurite formation score data, which are given here for 37 compounds.

Several values for one entry are separate records, joined by “and”; a condition that tells them apart may be missing. Equal values may be shown once. Where a name gives a salt, the structure may show the parent alone.

For the assay, the system named is Neuro-2a. Description: neurite formation score, plate-normalized to DMSO control mean 5.04 (score (0-8 scale)); higher = more or longer neurites. Conditions: 1 µM. As for the experimental part: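 Neuro-2a mouse neuroblastoma cells in PLL-coated 96-well plates were pre-treated for 1 h in DMEM(+) with each kinase inhibitor at 1 µM, then switched to serum-free DMEM(-) with inhibitor to induce neurite outgrowth and fixed about 2-3 h later. Three blinded observers scored neurite formation from 0 (no neurites) to 8 (long neurites on almost all cells).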
On to `COc1cc2ncnc(Oc3cccc(NC(=O)Nc4cc(C(C)(C)C(F)(F)F)on4)c3)c2cc1OC`, for which the neurite formation score came out at 5.24.
Next, `N#C/C(=C\c1ccc(O)c(O)c1)C(=O)NCc1ccccc1`: 4.02; `Cc1ccc(S(=O)(=O)Nc2nc3ccccc3nc2Nc2ccc3nsnc3c2)cc1`: 4.14.
Next, `O=C1NC(=O)/C(=C/c2ccc3nccc(-c4ccncc4)c3c2)S1`: 4.14; `Cc1ccc2nc(NCCN)c3ncc(C)n3c2c1`: 4.47 and 4.14.
Next, `C=CC(=O)N1CCC(Oc2cc3c(Nc4ccc(Cl)c(Cl)c4F)ncnc3cc2OC)CC1` [Poziotinib]: 4.14; `NC1(c2ccc(-c3nc4ccn5c(=O)[nH]nc5c4cc3-c3ccccc3)cc2)CCC1` [MK-2206 dihydrochloride]: 4.24; `O=c1cc(-c2ccccc2)oc2c(O)c(O)ccc12` [7,8-Dihydroxyflavone]: 4.21.
Consider `COCCOc1ccc2c(c1)ncn2-c1ccc2cccc(N3CCC(N)CC3)c2n1`, for which the neurite formation score was 4.88.
Turning to `COc1cc2ncnc(Nc3ccc(F)c(Cl)c3)c2cc1NC(=O)/C=C/CN1CCCCC1`, the neurite formation score stood at 4.9.
The compound `O=[N+]([O-])c1ccc(-c2nc(-c3ccc(F)cc3)c(-c3ccncc3)[nH]2)cc1` had a neurite formation score of 3.96.
`CN(C)c1ccc(-c2nc3ncc(Cl)c(N4CCN(CC(=O)Nc5nccs5)CC4)c3[nH]2)cc1` returned a neurite formation score of 3.8.
For the compound `CN1C/C=C/CCOc2cccc(c2)-c2ccnc(n2)Nc2cccc(c2)C1`, the neurite formation score was found to be 2.8.
On to `O=c1oc2c(O)c(O)cc3c(=O)oc4c(O)c(O)cc1c4c23` [Ellagic acid], for which the neurite formation score is 4.47.
The compound `Cc1ccc(C(=O)Nc2ccc(CN3CCN(C)CC3)c(C(F)(F)F)c2)cc1C#Cc1cnc2[nH]ncc2c1` showed a neurite formation score of 0.626.
The compound `Cc1ccc(-n2nc(C(C)(C)C)cc2NC(=O)Nc2ccc(OCCN3CCOCC3)c3ccccc23)cc1` [BIRB 796 (Doramapimod)] yielded a neurite formation score of 4.57.
In the case of `COc1ccc(C(=O)Nc2sc3c(c2C(N)=O)CCCC3)cc1OC`, the neurite formation score turned out to be 4.57.
`O=c1cc(N2CCOCC2)oc2c1ccc1ccccc12` had a neurite formation score of 4.8.
`C=CC(=O)Nc1ccc2ncnc(Nc3cccc(Br)c3)c2c1` showed a neurite formation score of 4.24.
Next, `Cc1cc(O)c2c(c1)C(=O)c1cccc(O)c1C2=O` [Chrysophanol]: 4.8.
For the compound `O=c1sn(-c2cccc3ccccc23)c(=O)n1Cc1ccccc1` [Tideglusib], the neurite formation score was determined as 4.21.
`CCc1cnn2c(NCc3ccc[n+]([O-])c3)cc(N3CCCC[C@H]3CCO)nc12` gave a neurite formation score of 3.14.
Consider `COc1ccc(S(=O)(=O)N(CCO)c2ccccc2CN(C)C/C=C/c2ccc(Cl)cc2)cc1` [KN-93 Phosphate], for which the neurite formation score came out at 4.21.
Compound `Cc1cc(Nc2cc(N3CCN(C)CC3)nc(Sc3ccc(NC(=O)C4CC4)cc3)n2)n[nH]1` [VX-680 (MK-0457,Tozasertib)] showed a neurite formation score of 5.02.
Compound `CCC[C@H](NC(=O)/C(C#N)=C/c1cccc(Br)n1)c1ccccc1` came in with a neurite formation score of 1.24.
With `Cc1cc2c(F)c(Oc3ncnn4cc(OC[C@@H](C)O)c(C)c34)ccc2[nH]1` the figure was 4.57; with `C[C@@H](Oc1ccc2[nH]nc(/C=C/c3cnn(CCO)c3)c2c1)c1c(Cl)cncc1Cl`, 1.02; with `COc1cc(-c2cc(-c3ccc(N4CCNCC4)cc3)cnc2C)cc(OC)c1OC`, 4.47.
`O=C(/C=C/c1ccc2ccccc2n1)c1ccncc1` registered a neurite formation score of 5.21.
`Nc1cc(N)c(N)cc1N` [FAK Inhibitor 14] displayed a neurite formation score of 4.54.
With `Cc1cc(NC(=O)c2cccc(NC(=O)/C=C/CN(C)C)c2)ccc1Nc1nccc(-c2cccnc2)n1` the figure was 5.36; with `Cn1cc(-c2ccc3c(c2)CCN3C(=O)Cc2cccc(C(F)(F)F)c2)c2c(N)ncnc21`, 4.36.
As for `Nc1cccc(S(=O)(=O)N2CCCN(S(=O)(=O)c3ccc4c(c3)OCCO4)CC2)c1`, the neurite formation score is 4.14.
As for `COc1cc2nccc(Oc3ccc(NC(=O)C4(C(=O)Nc5ccc(F)cc5)CC4)cc3)c2cc1OC`, the neurite formation score came out at 3.57.
For the compound `CN1CCN(Cc2ccc(-c3cnc4[nH]cc(-c5ccc6[nH]ccc6c5)c4c3)cc2)CC1`, the neurite formation score was determined as 4.54.
The compound `C[C@@H](Oc1cc(-c2cnn(C3CCNCC3)c2)cnc1N)c1c(Cl)ccc(F)c1Cl` [(R)-Crizotinib] yielded a neurite formation score of 4.91.
Next, `COC(=O)Nc1nc2cc(C(=O)c3cccs3)ccc2[nH]1` [Nocodazole]: 1.29.
